# Laboratory results from the supplement of paper PMC10338343.
# ± gives the standard deviation.
# Assays:
# [1] = system: MILI (PIWIL2) piRISC loaded with L1MC piRNA (26 nt); test: pre-steady-state target cleavage rate (min^-1); guide: L1MC piRNA 5'p-UAACUAAAUACUAUGCAAGCUGUAGG; higher = faster piRNA-guided slicing of the target
# Outline: (§1)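 With or without 500 nM GTSF1 partner protein, 1 nM active affinity-purified piRISC carrying one synthetic guide was mixed with 0.1 nM transcribed, DNA-blocked target RNA library in HEPES–potassium acetate buffer at 33 °C for 0–8 or 0–960 min. Uncleaved targets were sequenced and normalised to depth and to weakly complementary targets, three trials were pooled, and k3 was capped at 0.0001 min^-1. The pre-steady-state cleavage rate came from a burst-and-steady-state fit.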
# [2] = system: EfPiwi piRISC loaded with L1MC piRNA (26 nt); test: pre-steady-state target cleavage rate (min^-1); auxiliary factor: 500 nM Ephydatia muelleri Gtsf1; guide: L1MC piRNA 5'p-UAACUAAAUACUAUGCAAGCUGUAGG; MIWI and MILI are mouse PIWI proteins and EfPiwi is from a freshwater sponge; tags in brackets are library labels; higher = faster piRNA-guided slicing of the target
# Outline: as §1
# [3] = auxiliary factor: 500 nM mouse GTSF1
# [4] = auxiliary factor: none (no GTSF1)
Sequence,"pre-steady-state target cleavage rate [1, 3]","pre-steady-state target cleavage rate [1, 4]",pre-steady-state target cleavage rate [2]
UCCUGCUACAGCUUCCAUUGUAUUUAGUUA,0.157 ± 0.029,0.00322 ± 0.0022,0.00266 ± 0.0018
UCCUGCUACAGCUUGCAUCGUAUUUAGUUA,0.168 ± 0.022,0.006 ± 0.0019,0.0091 ± 0.0022
UCCUGGUUGUGCUUGCAUAGUAUUUAGUAA,0.0938 ± 0.02,0.00427 ± 0.0031,0.00401 ± 0.0038
UCCUGGAUCAGCUUGCAUAGUAUUUAGUUC [g2:g22:cont:t1C],0.235 ± 0.016,0.00817 ± 0.0026,0.0501 ± 0.011
UCCUGGAACAGCUUGGAUAGUAUUUUGUUA,0.203 ± 0.034,0.00404 ± 0.0026,0.00249 ± 0.0021
UCCUGCUACAGCUUGCAUAGUAUUCUAGUUA,0.26 ± 0.038,0.00709 ± 0.0024,0.0043 ± 0.002
UCCUGGAUGUGCUUCGCAUAGUAUUUAGUUA,0.155 ± 0.023,0.00505 ± 0.0021,0.0132 ± 0.0048
UCCUGCUACAGCUCUGCAUAGUAUUUAGUUA,0.25 ± 0.016,0.00983 ± 0.0027,0.0151 ± 0.0038
UCCUCCUACAGCUGGCAUAGUAUUUAGUUA,0.294 ± 0.02,0.00732 ± 0.0023,0.0728 ± 0.02
UCCUCCUACAGCUUGCAUUGUUUUUAGUUA,0.0161 ± 0.0055,0.0039 ± 0.002,0.00277 ± 0.0025
UCCUGGAAGAGCAUGCAUAGUAUUUAGUUA,0.196 ± 0.015,0.00911 ± 0.0029,0.0132 ± 0.004
UCCUGGAUCAGCUUGCAUUGUAUUUAGUUA,0.179 ± 0.013,0.00955 ± 0.0024,0.0179 ± 0.0038
UCCUGGAUGUCCUUGCAUAGUAUUUAGUUU [g2:g19:cont:t1U],0.17 ± 0.022,0.0113 ± 0.0024,0.00601 ± 0.0034
UCCUCCUACAACUUGCAUAGUAUUUAGUUA,0.266 ± 0.019,0.0079 ± 0.0018,0.0806 ± 0.024
UCCUCCUACAGCUUGCAUAGUUUUAGUUA,0.0249 ± 0.0085,0.0026 ± 0.0026,0.00276 ± 0.0023
UCCUGCUACAGAUUGCAUAGUAUUUAGUUA,0.299 ± 0.015,0.0107 ± 0.0034,0.0138 ± 0.0034
UCCUCCUACAGCUGUGCAUAGUAUUUAGUUA,0.321 ± 0.017,0.00714 ± 0.0025,0.0425 ± 0.015
UCCUGCUACAGCUAGCAUAGUAUAUAGUUA,0.27 ± 0.03,0.00448 ± 0.0023,0.00485 ± 0.0017
UCCUGGAUCAGCUUGCAUAGUAUUUAGAUA,0.114 ± 0.013,0.00393 ± 0.0016,0.00499 ± 0.0022
UCCUGGAACAGCUUGCAUAGUAUCUUAGUUA,0.267 ± 0.022,0.00791 ± 0.0019,0.0187 ± 0.0064
UCCUCCUACAGCUUGCAUAGUAUAAUGUUA,0.158 ± 0.026,0.00294 ± 0.0027,0.00388 ± 0.0022
UCCUCCUACAUGCUUGCAUAGUAUUUAGUUA,0.149 ± 0.018,0.0058 ± 0.002,0.00449 ± 0.0018
UCCUGGAUCUCCUUGCAUAGUAUUUAGUUA,0.226 ± 0.014,0.00588 ± 0.0018,0.0227 ± 0.0066
UCCUGGAACAGUUGCAUAGUAUUUAGUUA,0.2 ± 0.014,0.00668 ± 0.0022,0.0543 ± 0.013
UCCUGCUACUGCUUGCAUAGUUUUUAGUUA,0.0524 ± 0.011,0.00424 ± 0.0018,0.00399 ± 0.0017

Sequence,"pre-steady-state target cleavage rate [1, 3]","pre-steady-state target cleavage rate [1, 4]",pre-steady-state target cleavage rate [2]
UCCUGGAUCAGCUAGCAAAGUAUUUAGUUA,0.0976 ± 0.012,0.00566 ± 0.0019,0.00308 ± 0.0029
UCCUGGAUGUGCUUGCAUUGUAUUUAGUUA,0.0666 ± 0.013,0.00523 ± 0.0031,0.00484 ± 0.0027
UCCUGCUACAGCUUGCAAAGUAUUUAGUAA,0.121 ± 0.021,0.00272 ± 0.0025,0.00434 ± 0.0016
UCCUGGAACAGCUUGCAUAGUAUUGUAGUUA,0.151 ± 0.02,0.00351 ± 0.0026,0.00741 ± 0.0027
UCCUGGUACAGCUUGCAUAGUAUUUAGUGA,0.129 ± 0.021,0.00389 ± 0.0025,0.00447 ± 0.0018
UCCUGGAACUGCUUGCAUUGUAUUUAGUUA,0.177 ± 0.015,0.00842 ± 0.0019,0.00574 ± 0.0019
UCCUGGAUGAGCUUGCAUAGUAUUUAGUUG [g2:g21:cont:t1G],0.186 ± 0.019,0.00606 ± 0.0029,0.0161 ± 0.0043
UCCUCCUACAGCUUGGAUAGUAAUUAGUUA,0.25 ± 0.024,0.00499 ± 0.0021,0.0274 ± 0.0089
UCCUGGAUCAGCUUGCAUAGUAAUUUAGUUA,0.162 ± 0.018,0.00701 ± 0.0022,0.00371 ± 0.0025
UCCUGGAACAGCUUGCAUAGUAUUUGGUUA,0.221 ± 0.026,0.00881 ± 0.0026,0.00496 ± 0.002
UCCUGCGACAGCUUGCAUAGUAUUUAGUUA,0.298 ± 0.016,0.00828 ± 0.0026,0.0339 ± 0.0075
UCCUGGAUCAGGCUUGCAUAGUAUUUAGUUA,0.213 ± 0.017,0.0107 ± 0.0028,0.0132 ± 0.0034
UCCUGGAUGAACUUGCAUAGUAUUUAGUUA,0.128 ± 0.013,0.00751 ± 0.0026,0.0179 ± 0.0064
UCCUGCUUGUGCUUGCAUAGUAUUUAGUUA,0.13 ± 0.017,0.00616 ± 0.0025,0.00618 ± 0.0027
UCCUGGAUGUGCUUGCAUAGUUUUUAGUUA,0.0127 ± 0.0066,0.00796 ± 0.0026,0.00538 ± 0.0024
UCCUGCAACAGCUUGCAUAGUUUUUAGUUA,0.0613 ± 0.0099,0.00354 ± 0.0029,0.00727 ± 0.0019
UCCUCCACAGCUUGCAUAGUAUUUAGUUA,0.248 ± 0.014,0.00686 ± 0.0018,0.0564 ± 0.018
UCCUGGAUGAGCUUGCAUCGUAUUUAGUUA,0.0594 ± 0.0092,0.00554 ± 0.0025,0.00975 ± 0.0029
UCCUGGAUGUCCUUGUAUAGUAUUUAGUUA,0.119 ± 0.018,0.0121 ± 0.0026,0.00424 ± 0.0024
UCCUGCUAGAGCUUGGAUAGUAUUUAGUUA,0.178 ± 0.014,0.0074 ± 0.0021,0.00499 ± 0.0016
UCCUGCUACAGCUAGCAAAGUAUUUAGUUA,0.137 ± 0.012,0.00463 ± 0.0024,0.0328 ± 0.0098
UCCUGGAUCAGCUUGCAUGGUAUUUAGUUA,0.285 ± 0.025,0.011 ± 0.0027,0.0193 ± 0.0038
UCCUGGAUCUGCUUGCAUAGUAAUUAGUUA,0.2 ± 0.017,0.00416 ± 0.0027,0.0152 ± 0.005
UCCUCCUACGGCUUGCAUAGUAUUUAGUUA,0.298 ± 0.018,0.0137 ± 0.004,0.0667 ± 0.017
UCCUGGUACAGCUUGCAUAGUAUUUAGUUG [g2:g24:cont:t1G],0.218 ± 0.018,0.00995 ± 0.003,0.0182 ± 0.0065
